The list is not random: actives were taken first. Their share in the collection is about 2.2%.
HTR5A ag: activates human HTR5A in OPRM1-OPRD1 agonist counter-screen; HTR5A agonist assay, luminescence, cell-based; activation, % at 9.3 µM; hit rate 0.61% among 340,000; AID 504692; in the data active = activation mostly above about 9.5%, no sharp cut-off; inactive = mostly below about 7.6%;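 note: 0% = cells with vehicle only and 100% = reference agonist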
sPLA2-III inh: Inhibits HGIII-sPLA2 liposome hydrolysis, primary screen | hit rate 0.56% among 370,000 | QFRET BODIPY PC-A2 liposome hydrolysis, fluorescence | inhibition, % at 12.2 µM | Q9NZ20;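 active = inhibition above mean plus 3 SD of compounds lying within the high and low control bounds, cut at about 19% in these data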;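 note: 0% = median of test compound wells and 100% = no enzyme DMSO wells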
Target sequence (Q9NZ20 whole entry, looked up): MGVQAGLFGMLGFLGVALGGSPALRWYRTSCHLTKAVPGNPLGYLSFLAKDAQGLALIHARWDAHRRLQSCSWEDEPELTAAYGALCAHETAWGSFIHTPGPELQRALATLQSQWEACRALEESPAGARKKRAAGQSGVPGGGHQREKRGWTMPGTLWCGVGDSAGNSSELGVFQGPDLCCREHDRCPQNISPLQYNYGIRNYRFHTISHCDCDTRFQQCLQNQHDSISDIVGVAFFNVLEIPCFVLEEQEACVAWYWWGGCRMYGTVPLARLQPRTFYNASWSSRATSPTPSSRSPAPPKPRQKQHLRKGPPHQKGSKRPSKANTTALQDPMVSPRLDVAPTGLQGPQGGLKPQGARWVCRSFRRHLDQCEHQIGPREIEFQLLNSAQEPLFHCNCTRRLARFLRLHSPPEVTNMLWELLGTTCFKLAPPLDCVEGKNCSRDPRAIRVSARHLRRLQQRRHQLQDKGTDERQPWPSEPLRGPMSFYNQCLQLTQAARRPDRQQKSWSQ
MOR-DOR inv ag: mu-delta opioid heterodimer inverse agonism; P35372+P41143; cell-based MOR-DOR heterodimer luminescence; inhibition, % at 9.3 µM; hit rate 0.21% among 340,000; AID 504357; in the data active = inhibition above about 22%, passing the limit was not always enough;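 note: 0% = cells with DMSO and 100% = wells without cells with DMSO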
OPRM1-OPRD1 ag: OPRM1-OPRD1 heterodimerization agonism; cells, luminescence; P35372+P41143; activation, % at 9.3 µM; AID 504326; hit rate 0.3% among 340,000; in the data active = activation above about 18%;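 note: 0% = vehicle-treated cells and 100% = reference agonist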
HTR2A ag: agonists of mouse serotonin 5-HT2A receptor (HTR2A). P35363. CHO-K1 mHTR2A beta-arrestin complementation, luminescence; percent of 30 µM serotonin response. activation, % at 7.6 µM. hit rate 0.66% among 360,000. AID 624169;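 active = activation above a run cutoff, the mean activation of all tested compounds plus 3 SD, cut at about 14% in these data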;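 note: 0% = plate median of compound wells and 100% = 30 µM serotonin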
HTR5A inv ctr: inverse agonist of human HTR5A in OPRM1-OPRD1 counter-screen | HTR5A cell line, luminescence, inverse agonism | inhibition, % at 9.3 µM | hit rate 0.083% among 340,000 | AID 504634 | P47898; in the data active = inhibition mostly above about 23%, no sharp cut-off; inactive = mostly below about 18%;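 note: 0% = cells with DMSO and 100% = no-cell wells with DMSO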
sPLA2 confirm: human GIII-sPLA2 inhibition, confirmation | shares compounds with sPLA2-III inh | recombinant hGIII-sPLA2, BODIPY PC-A2 QFRET fluorescence | inhibition, % at 12.2 µM | hit rate 34% among 2,000 | AID 743280;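 active = mean inhibition across triplicates above the hit cutoff set in the earlier primary screen, cut at about 19% in these data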;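 note: 0% = enzyme with DMSO and 100% = DMSO wells lacking enzyme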
535nm interf: 535nm fluorescence interference, HGIII-sPLA2 counter-screen. inhibition, % at 12.2 µM. hit rate 8.5% among 2,000. shares compounds with sPLA2-III inh. BODIPY FL product fluorescence interference, QFRET. AID 743282;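 active = average inhibition above the solvent-only control mean plus 3 SD, cut at about 6% in these data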;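 note: 0% = DMSO with substrate plus product and 100% = DMSO with substrate alone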
* marks the source's active call; other numbers are inactive results; . = no result shown.

SMILES | HTR5A ag | sPLA2-III inh | MOR-DOR inv ag | OPRM1-OPRD1 ag | HTR2A ag | HTR5A inv ctr | sPLA2 confirm | 535nm interf
COc1cc(-c2cc(C(=O)O)c3cc4c(cc3n2)OCCO4)cc(OC)c1OC | 7 | 11 | 10 | -2 | -1 | 19 | . | .
CC(C)=CCC[C@@]1(C(=O)O)[C@@H]2C/C=C(\C)CC/C=C(\C)CC[C@H]1[C@]1(CC2)CO1 | . | -6 | . | . | . | . | . | .
C[C@@H]1CN([C@H](C)CO)C(=O)c2cc(NC(=O)Nc3ccccc3)ccc2O[C@@H](C)CCCCO[C@H]1CN(C)S(=O)(=O)c1ccc(F)cc1 | . | -48 | . | . | . | . | . | .
O=C(NCCc1ccccn1)c1ccc(OC2CCN(CCc3ccccc3)CC2)cc1 | 1 | -16 | -79 | 15 | -13 | -2 | . | .
CC1CN(Cc2ccccc2)c2ccccc2NC1=S (stereo not given) | 3 | 21* | -18 | 4 | -1 | 2 | 22* | 0
CC(=O)Nc1c(C)ccc(CNC(=O)COc2cc(C)ccc2C)c1C | -2 | 21* | 22 | -4 | 0 | -4 | -4 | -12
O=C(CCn1nnc(-c2cccs2)n1)N1CCOCC1 | . | 16 | . | . | . | . | . | .
C[C@@H]1CN(c2ccc(N3CCN(C(=O)OC(C)(C)C)C[C@@H]3C)cc2C#N)C[C@H](C)O1 | . | 11 | . | . | . | . | . | .
COc1ccc(C(C(=O)N(C)C2CCCC2)N(Cc2ccc(F)cc2)C(=O)c2csc(N3CCOCC3)n2)cc1OC (stereo not given) | . | 7 | . | . | . | . | . | .
Cc1cc(C(=O)CN2CCC(C)CC2)c(C)n1-c1ccccc1F | 0 | 19* | 14 | -3 | -4 | -21 | 4 | -22
Cc1ccc(CNC(=O)OC(C)(C)C)c(/C=C/S(=O)(=O)NCCc2ccccc2)c1 | . | 4 | . | . | . | . | . | .
CCn1c(C)nc2cc(C(=O)NNC(=S)Nc3ccc(C)cc3)ccc21 | 6 | 20* | 28 | -6 | -3 | -18 | 27* | 1
COc1ccc2c(c1)CNC2CS(=O)(=O)NCc1ccc(F)cc1 (stereo not given) | . | 2 | . | . | . | . | . | .
NNc1nc(-c2ccccc2)c2cc(Br)ccc2n1 | -1 | 12 | 20 | -5 | 7 | 4 | . | .
Nc1ccc2c3c(ccc([N+](=O)[O-])c13)CC2 | . | 23* | . | . | -2 | . | 34* | 6.6*
COC(=O)[C@]12C[C@H](CC(=O)NCC34CC5CC(CC(C5)C3)C4)C(=O)N(Cc3ccccc3)C1=C[C@H](C1CCCC1)O[C@@H]2C | . | -4 | . | . | . | . | . | .
Cc1csc(NC(=O)c2ccc(COc3ccccc3F)o2)n1 | . | -10 | . | . | . | . | . | .
C/C(O)=C(/C#N)c1nc2ccccc2[nH]1 | -7 | -2 | 1 | 0 | 5 | -13 | . | .
COC(=O)[C@]12C[C@H](CC(=O)NCCC(C)C)C(=O)N(CCC3=CCCCC3)C1=C[C@H](C(C)C)O[C@@H]2C1CC1 | . | -2 | . | . | . | . | . | .
COc1ccc(/C=C/C(=O)NC(=S)Nc2ccc(C(=O)O)cc2)cc1 | -3 | 20* | 11 | -2 | 4 | 1 | 3 | -6
Oc1c(CN2CCCCC2)ccc2cccnc12 | 5 | 21* | -3 | 1 | 5 | -18 | 1 | -44
O=C(c1ccc(F)cc1Cl)N1CCCC(c2nc(-c3cccs3)no2)C1 (stereo not given) | . | -5 | . | . | . | . | . | .
Cc1ccc(Cn2nnc3c2-c2ccccc2S(=O)(=O)N(C)C3)cc1 | . | 10 | . | . | . | . | . | .
FC(F)(F)c1ccccc1CN1CCCc2nc(-c3ccc(Br)cc3)ccc21 | . | 22* | . | . | . | . | 14 | 4
COC(=O)[C@]12C[C@H](CC(=O)NCc3cccs3)C(=O)N(Cc3ccc(Cl)cc3Cl)C1=C[C@H](C(C)(C)C)O[C@@H]2C | . | -7 | . | . | . | . | . | .
SMILES | HTR5A ag | sPLA2-III inh | MOR-DOR inv ag | OPRM1-OPRD1 ag | HTR2A ag | HTR5A inv ctr | sPLA2 confirm | 535nm interf
COc1ccc(C=Nn2c(-c3ccc(F)cc3)n[nH]c2=S)cc1OCc1ccccc1 | . | 3 | . | . | . | . | . | .
COC(=O)[C@]12C[C@H](CC(=O)N3CCOCC3)C(=O)N(Cc3ccccc3)C1=C[C@H](C(C)(C)C)O[C@@H]2C | . | 1 | . | . | . | . | . | .
CCOc1ccc(CCNC(=O)c2cc3sccc3n2Cc2ccccc2)cc1OCC | . | -7 | . | . | . | . | . | .
CC(C1CC1)N(Cc1ccccc1)C(=S)Nc1cccc(C(F)(F)F)c1 (stereo not given) | 2 | 21* | -9 | 2 | -3 | -12 | 9 | -6
Oc1ccccc1/C=N/NC(=S)NC1CC2CCC1C2 (stereo not given) | 4 | 28* | -72 | 14 | 6 | -10 | 18 | 7.3*
O=C(NC1C2CCCC1CN(C1CC1)C2)c1ccc(Cl)cc1 (stereo not given) | 0 | 20* | -37 | 8 | 2 | 0 | 19 | -6
Cc1cccc(C)c1OCCCCn1cnc2ccccc2c1=O | 0 | -3 | 11 | -2 | -5 | -31 | . | .
C[C@@H]1CN(C(=O)OC(C)(C)C)CCN1c1ccc(N2CC[C@H](O)C2)c(C#N)c1 | . | 21* | . | . | . | . | 8 | -13
Cc1ccc(C)c(OCCCCN2CCCCC2)c1 | 4 | 21* | 10 | -2 | -6 | -14 | -3 | -26
CCOc1ccccc1Nc1nc(-c2sc(NC(=O)c3ccco3)nc2C)cs1 | 3 | -10 | 13 | -2 | -7 | 5 | . | .
CCS(=O)(=O)Nc1ccc2c(c1)C(=O)N(C)[C@@H]1CC[C@H](CC(=O)N[C@@H]3CCN(Cc4ccccc4)C3)O[C@H]1CO2 | . | 20* | . | . | . | . | -1 | -12
C#CCNC(=O)C[C@H]1C[C@@]2(C(=O)OC)C(=C[C@H](C(C)C)O[C@@H]2C2CC2)N(CCCCCCCC)C1=O | . | -1 | . | . | . | . | . | .
Cc1ccc(C(=O)Nc2sc(C)c(C)c2C(=O)c2ccccc2)cc1 | 0 | 23* | -7 | 1 | 4 | -11 | -4 | -6
CCN1C(=NCCCOC(C)C)N[C@@H](c2ccccc2)[C@H](C(=O)OC)[C@H]1C | 4 | 19* | 13 | -2 | 2 | -12 | 1 | -12
COc1cc(CC(NC(C)=O)C(=O)NC2CCN(c3c(Cc4ccccc4)c(C)nc4ncnn34)CC2)cc(OC)c1 (stereo not given) | 6 | 22* | 7 | -1 | 6 | -7 | -2 | -32
O=C(NC(=S)Nn1cnnc1)c1cccc(Br)c1 | -4 | 22* | 17 | -3 | 3 | -16 | 4 | -2
O=C(NCCCn1ccnc1)c1ccc(Cl)cc1 | -6 | 21* | 7 | -1 | -4 | 6 | -4 | -6
COc1ccc(CC2(CO)CCN(Cc3ccncc3)CC2)cc1 | 3 | -3 | -2 | 0 | 3 | -8 | . | .
N#CC(C(=S)Nc1ccccc1)c1nc2ccccc2[nH]1 (stereo not given) | 3 | 28* | 9 | -2 | -5 | -8 | 3 | 7.4*
CC(=O)N1CCN(c2ccc(NCc3ccc(-c4ccc(Br)cc4)o3)cc2)CC1 | -2 | 20* | -12 | 2 | -1 | -12 | 20* | -21
Cc1ccccc1C(=O)NC(=S)Nc1ccccc1N1CCCC1 | -3 | 20* | -20 | 4 | -3 | 17 | 27* | -7
CC(CCC(=O)Nc1nncs1)C(=O)O (stereo not given) | 1 | 20* | 2 | 0 | 1 | -14 | 0 | 3

High-throughput results: PubChem, The Scripps Research Institute Molecular Screening Center
